Measured values taken from PubChem BioAssay (Tox21).
Unmarked numbers belong to inactive results. Inconclusive results are not listed. A call without a number means that no potency is given here. The source made the active and inactive calls. Unless noted, the call rests on the fitted dose curve.

Key:
[1] = Nuclear factor erythroid 2-related factor 2/antioxidant responsive element (Nrf2/ARE) small molecule agonists: qHTS cell viability counter screen in human keratinocytes (AID 1919968; active means well fitted curve in the direction sought with a large enough effect in the repeat runs; an effect the other way counts as inactive or inconclusive; further: nearly all actives have a fitted effect of over 55% in size; further: potency means the concentration at half of the fitted maximal effect)
Outline: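 Fluorescence read-out from CellTiter-Fluor after 1 h at 37 C. Wells held HaCaT-derived ARE-luciferase reporter cells (1,500/well) treated 23 h with DMSO-dissolved compounds. Run in the same wells as the luciferase agonist read.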

[2] = Nuclear factor erythroid 2-related factor 2/antioxidant responsive element (Nrf2/ARE) small molecule agonists: luciferase reporter gene qHTS assay in human keratinocytes (AID 1919969); further: nearly all actives have a fitted effect of over 35% in size; further: potency means the concentration at half of the fitted maximal effect
[3] = biological target: KiSS-1 receptor (Homo sapiens) (UniProt Q969F8); assay: Human kisspeptin (KISS1R) small molecule agonists, calcium flux assay in KISS1R-HEK293 cells (AID 1920064; active means well fitted curve in the direction sought with a large enough effect in the repeat runs; an effect the other way counts as inactive or inconclusive)
Sequence of KiSS-1 receptor (Homo sapiens) (Q969F8 whole entry, looked up): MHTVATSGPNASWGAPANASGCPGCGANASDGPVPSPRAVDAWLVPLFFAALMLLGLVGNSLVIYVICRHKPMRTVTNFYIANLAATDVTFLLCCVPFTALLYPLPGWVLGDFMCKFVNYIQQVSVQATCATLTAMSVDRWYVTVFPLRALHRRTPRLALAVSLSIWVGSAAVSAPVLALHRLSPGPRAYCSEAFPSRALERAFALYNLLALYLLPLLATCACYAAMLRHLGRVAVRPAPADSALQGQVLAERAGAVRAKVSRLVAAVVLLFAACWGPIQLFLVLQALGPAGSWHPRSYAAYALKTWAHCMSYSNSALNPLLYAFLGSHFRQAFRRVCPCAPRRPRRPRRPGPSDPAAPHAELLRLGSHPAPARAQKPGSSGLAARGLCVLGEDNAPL
Outline: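 Calcium flux read-out: kinetic fluorescence at Ex/Em=480/540, 1 s intervals over 3 min, after pin-tool compound addition to dye-loaded KISS1R-HEK293 cells. Fifteen concentrations, triplicates.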

[4] = G protein-coupled receptor (GPCR) small molecule agonists, calcium flux assay: HEK293 wild type cell line counter screen (AID 1920065)
Outline: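 Agonist mode; 18 h seeding at 37 C, 1 h dye load at 37 C; compounds pinned from DMSO, ATP as positive control; kinetic fluorescence 480/540 nm, 3 min, 1 s reads; 15 concentrations, triplicate.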

[5] = p53 small molecule agonists, cell-based qHTS assay with human liver microsomes (AID 1963577);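 further: p53 response element beta-lactamase reporter cells with liver microsomes plus NADPH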
Outline: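 Steps: plate p53RE-bla cells, incubate 5 h at 37 C; add compound in DMSO; add microsomes (0.5 mg/mL final) and NADPH (0.5 mg/mL final); incubate 16 h at 37 C; add LiveBLAzer, 2 h RT; read fluorescence.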

[6] = p53 small molecule agonists, cell-based qHTS assay with rat liver microsomes (AID 1963578)
Outline: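 Metabolic activation is supplied by rat liver microsomes with NADPH (each 0.5 mg/mL final). p53RE-bla cells incubate with compound 16 h at 37 C; reporter activity is measured by LiveBLAzer fluorescence.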

[7] = p53 small molecule agonists, cell-based qHTS assay with human liver microsomes: qHTS cell viability counter screen (AID 1963579); further: nearly all actives have a fitted effect of over 45% in size
Outline: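 After the 460/530 nm beta-lactamase read, CellTiter-Glo was added to the same wells and luminescence measured after 30 min at room temperature, giving viability of p53RE-bla cells treated 16 h with compounds plus microsomes and NADPH.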

[8] = p53 small molecule agonists, cell-based qHTS assay with rat liver microsomes: qHTS cell viability counter screen (AID 1963580); further: nearly all actives have a fitted effect of over 45% in size
Outline: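 Luminescent ATP readout (CellTiter-Glo, 30 min at room temperature) reports viability of p53RE-bla HCT-116 cells after 16 h at 37 C with test compounds under metabolic activation by rat liver microsomes and NADPH at 0.5 mg/mL final each.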

[9] = p53 small molecule agonists, cell-based qHTS assay: qHTS cell viability counter screen (AID 1963581); further: nearly all actives have a fitted effect of over 45% in size; further: potency means the concentration at half of the fitted maximal effect
Outline: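 Cytotoxicity read-out: ATP-based luminescence (CellTiter-Glo, 30 min RT) measured in the same wells as the p53 reporter assay, HCT-116 p53RE-bla cells, 16 h compound exposure at 37 C.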

[10] = biological target: 5-hydroxytryptamine receptor 2A (Homo sapiens) (UniProt P28223); assay: 5-hydroxytryptamine receptor 2A (HTR2A) small molecule agonists, cell-based qHTS assay (AID 1963587); further: nearly all actives have a fitted effect of over 30% in size
Sequence of 5-hydroxytryptamine receptor 2A (Homo sapiens) (P28223 whole entry, looked up): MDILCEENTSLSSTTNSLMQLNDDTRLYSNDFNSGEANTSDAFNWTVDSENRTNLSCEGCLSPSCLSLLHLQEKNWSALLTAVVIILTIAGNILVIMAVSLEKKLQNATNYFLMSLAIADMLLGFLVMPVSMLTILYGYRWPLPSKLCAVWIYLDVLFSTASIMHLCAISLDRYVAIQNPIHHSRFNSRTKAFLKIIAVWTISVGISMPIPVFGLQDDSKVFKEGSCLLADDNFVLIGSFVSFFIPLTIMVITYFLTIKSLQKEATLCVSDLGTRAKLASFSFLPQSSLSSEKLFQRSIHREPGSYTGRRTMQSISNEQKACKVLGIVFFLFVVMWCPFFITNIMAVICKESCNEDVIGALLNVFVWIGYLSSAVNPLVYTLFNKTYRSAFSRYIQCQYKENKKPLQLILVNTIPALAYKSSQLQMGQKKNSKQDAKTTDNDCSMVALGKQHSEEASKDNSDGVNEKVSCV
Outline: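 HTR2A-CHO cells, plated 18 h at 37 C/5% CO2, dye-loaded 1 h at 37 C; compounds in DMSO added by pin tool (agonist mode). Intracellular calcium flux read as kinetic fluorescence on FDSS over 2 min at 1 s intervals.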

[11] = biological target: Muscarinic acetylcholine receptor M1 (Homo sapiens) (UniProt P11229); assay: Cholinergic receptor muscarinic 1 (CHRM1) small molecule antagonists, cell-based qHTS assay (AID 1963588); further: nearly all actives have a fitted effect of over 40% in size
Sequence of Muscarinic acetylcholine receptor M1 (Homo sapiens) (P11229 whole entry, looked up): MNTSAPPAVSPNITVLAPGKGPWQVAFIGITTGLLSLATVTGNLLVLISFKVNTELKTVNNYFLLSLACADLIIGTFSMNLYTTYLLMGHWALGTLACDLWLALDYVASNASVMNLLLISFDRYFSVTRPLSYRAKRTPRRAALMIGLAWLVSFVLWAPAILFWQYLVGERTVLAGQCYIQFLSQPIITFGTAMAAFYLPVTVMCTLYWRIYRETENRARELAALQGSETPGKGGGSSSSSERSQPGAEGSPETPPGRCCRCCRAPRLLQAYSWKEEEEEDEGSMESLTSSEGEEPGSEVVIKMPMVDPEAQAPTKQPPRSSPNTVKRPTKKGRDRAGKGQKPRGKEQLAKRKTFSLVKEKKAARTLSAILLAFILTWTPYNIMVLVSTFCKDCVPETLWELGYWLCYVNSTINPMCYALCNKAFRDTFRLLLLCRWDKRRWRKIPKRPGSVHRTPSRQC
Outline: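 Compounds were tested at 15 concentrations in three independent runs. Dye-loaded CHRM1-CHO cells were exposed 5 min at room temperature before stimulation by acetylcholine added at 50nM. Intracellular calcium was read kinetically on FDSS for 3 min.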

[12] = biological target: Muscarinic acetylcholine receptor M1 (Homo sapiens) (UniProt P11229); assay: Cholinergic receptor muscarinic 1 (CHRM1) small molecule agonists, cell-based qHTS assay (AID 1963589); further: nearly all actives have a fitted effect of over 35% in size
Outline: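 Calcium flux read-out: kinetic fluorescence at 1 sec intervals after pin-tool compound addition to dye-loaded CHRM1-CHO cells (human M1). Agonist mode; 15 concentrations tested in triplicate independent runs.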

[13] = cAMP Responsive Elements (CRE) small molecule agonists, cell-based qHTS assay (AID 1963590)
Outline: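 Beta-lactamase reporter readout: LiveBLAzer B/G FRET substrate, 2 h at room temperature, added after 3 h compound treatment of CRE-bla HEK 293T cells at 37 C/5% CO2.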

[14] = cAMP Responsive Elements (CRE) small molecule antagonists, cell-based qHTS assay (AID 1963591; active means well fitted inhibition curve with a large enough effect in the signal ratio in the repeat runs, not every such curve was filed as active; the % refers to the signal ratio)
Outline: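 HEK293T CRE-bla; 18 h preincubation; compound pin-transfer; NKH477 0.25 uM final, 3 h, 37 C; LiveBLAzer FRET substrate 2 h RT.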

[15] = biological target: Beta-2 adrenergic receptor (Homo sapiens) (UniProt P07550); assay: Adrenergic beta2 receptor (ADRB2) small molecule antagonists, cell-based qHTS assay (AID 1963592); further: series mostly up to about 92 µM; nearly all actives have a fitted effect of over 50% in size
Sequence of Beta-2 adrenergic receptor (Homo sapiens) (P07550 whole entry, looked up): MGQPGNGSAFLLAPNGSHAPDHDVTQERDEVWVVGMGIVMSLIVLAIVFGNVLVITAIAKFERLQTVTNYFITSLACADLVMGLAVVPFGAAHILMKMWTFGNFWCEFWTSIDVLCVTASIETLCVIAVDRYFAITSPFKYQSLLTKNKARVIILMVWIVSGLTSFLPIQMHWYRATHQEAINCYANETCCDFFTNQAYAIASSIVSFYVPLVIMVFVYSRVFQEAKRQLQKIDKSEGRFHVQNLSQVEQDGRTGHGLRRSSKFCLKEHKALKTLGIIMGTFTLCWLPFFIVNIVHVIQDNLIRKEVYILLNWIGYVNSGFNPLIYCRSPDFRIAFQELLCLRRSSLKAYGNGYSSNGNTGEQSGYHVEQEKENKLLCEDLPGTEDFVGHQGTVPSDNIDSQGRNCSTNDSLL
Outline: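 Assay format: CHO-ADRB2 cells, 18-20hr seeding at 37C/5% CO2, then compound plus 1nM isoproterenol agonist mix for 0.5hr RT. Homogeneous time-resolved fluorescence cAMP detection after 1hr, expressed as 665/615 nm ratio.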

[16] = biological target: D(2) dopamine receptor (Homo sapiens) (UniProt P14416); assay: Dopamine D2 receptor (DRD2) small molecule agonists, cell-based qHTS assay (AID 1963594); further: nearly all actives have a fitted effect of over 35% in size
Sequence of D(2) dopamine receptor (Homo sapiens) (P14416 whole entry, looked up): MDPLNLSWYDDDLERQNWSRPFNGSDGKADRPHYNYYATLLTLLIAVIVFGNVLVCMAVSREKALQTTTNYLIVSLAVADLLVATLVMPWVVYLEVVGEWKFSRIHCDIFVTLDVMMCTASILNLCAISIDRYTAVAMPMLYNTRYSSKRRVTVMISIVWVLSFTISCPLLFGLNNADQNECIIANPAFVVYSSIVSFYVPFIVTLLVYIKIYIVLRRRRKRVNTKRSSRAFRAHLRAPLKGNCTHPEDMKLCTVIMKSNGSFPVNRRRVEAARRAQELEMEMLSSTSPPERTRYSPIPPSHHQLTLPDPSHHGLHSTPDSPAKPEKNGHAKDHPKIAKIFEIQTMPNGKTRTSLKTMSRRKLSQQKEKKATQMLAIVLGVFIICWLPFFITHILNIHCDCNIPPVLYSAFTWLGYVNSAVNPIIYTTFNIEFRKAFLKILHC
Outline: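 HEK293 cells stably expressing DRD2 were cultured 24 h at 37 C, then given Ro20-1724 (0.1 mM final) and compounds for 10 min at room temperature. NKH477 (200nM) was then added for 30 min. cAMP was read by HTRF.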

[17] = p53 small molecule agonists, cell-based qHTS assay (AID 1963582; active means well fitted activation curve with a large enough effect in the signal ratio in the repeat runs, not every such curve was filed as active; the % refers to the signal ratio)
Outline: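 Fluorescence intensity read-out of a beta-lactamase reporter under a p53 response element. Cells were exposed to DMSO-dissolved compounds for 16 h at 37 C, then developed with FRET substrate for 2 h at RT.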

[18] = biological target: 5-hydroxytryptamine receptor 2A (Homo sapiens) (UniProt P28223); assay: 5-hydroxytryptamine receptor 2A (HTR2A) small molecule antagonists, cell-based qHTS assay (AID 1963586); further: nearly all actives have a fitted effect of over 45% in size
Outline: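 CHO cells stably expressing human HTR2A were plated for 18 h at 37 C, then loaded with calcium dye for 1 h. Compounds were preincubated 5 min at room temperature before DOI (4 nM solution) was added. Kinetic fluorescence was read for 3 min.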

[19] = biological target: D(2) dopamine receptor (Homo sapiens) (UniProt P14416); assay: Dopamine D2 receptor (DRD2) small molecule antagonists, cell-based qHTS assay (AID 1963595; active means well fitted inhibition curve with a large enough effect in the signal ratio in the repeat runs, with a control signal flat; the % refers to the signal ratio)
Outline: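 DRD2-HEK293; 0.1 mM Ro20-1724; cpd 10 min RT; NKH477 200 nM + quinpirole 12 nM, 30 min RT; HTRF cAMP (cAMP-d2/anti-cAMP cryptate), 665/620 nm ratio after 1 h.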

| Structure (SMILES) | Potency [1] | Potency [2] | Potency [3] | Potency [4] | Potency [5] | Potency [6] | Potency [7] | Potency [8] | Potency [9] | Potency [10] | Potency [11] | Potency [12] | Potency [13] | Potency [14] | Potency [15] | Potency [16] | Potency [17] | Potency [18] | Potency [19] |
| --- | --- | --- | --- | --- | --- | --- | --- | --- | --- | --- | --- | --- | --- | --- | --- | --- | --- | --- | --- |
| CC(C)[N+](=O)[O-] | inactive | inactive | inactive | inactive | inactive | inactive | inactive | inactive | inactive | inactive | inactive | inactive | inactive | inactive | inactive | inactive | – | – | – |
| CC(C)C(=O)Cl | inactive | inactive | inactive | inactive | inactive | inactive | inactive | – | – | – | inactive | inactive | inactive | inactive | – | inactive | inactive | inactive | inactive |
| CC(=O)C(Cl)(Cl)Cl | 16.6 µM (active) | 20.9 µM (active) | inactive | inactive | inactive | inactive | – | – | 24.8 µM (active) | inactive | – | inactive | – | – | – | inactive | inactive | – | inactive |
| O=C1OC(CCN2CCCCC2)OC1(c1ccccc1)c1ccccc1 (stereo not drawn) | inactive | 29.8 µM (active) | inactive | inactive | inactive | inactive | inactive | inactive | – | inactive | – | inactive | inactive | inactive | – | inactive | inactive | – | inactive |
| CCC[N+](CCC)(CCC)CCC | inactive | inactive | inactive | inactive | inactive | – | inactive | – | inactive | inactive | inactive | inactive | inactive | inactive | inactive | inactive | inactive | inactive | inactive |
| CCCCOC(C)=O | inactive | inactive | inactive | inactive | inactive | inactive | inactive | inactive | – | inactive | inactive | – | inactive | – | inactive | inactive | inactive | inactive | inactive |
| C[N+]1(CCF)[C@@H]2CC[C@H]1CC(OC(=O)C(O)(c1ccccc1)c1ccccc1)C2 (stereo partly drawn) | inactive | inactive | inactive | inactive | inactive | inactive | inactive | inactive | inactive | inactive | – | inactive | inactive | inactive | inactive | – | inactive | inactive | inactive |
| CO/C=C(/C(=O)OC)c1ccccc1COc1cccc(C(F)(F)F)n1 | inactive | inactive | inactive | inactive | inactive | inactive | inactive | inactive | inactive | – | inactive | inactive | inactive | – | inactive | inactive | – | – | inactive |
